Common to all, as to assay type: functional
The test system of test [1] is Plasmodium falciparum. The test can be described thus: GSK_TCMDC: Inhibition of Plasmodium falciparum 3D7 in whole red blood cells, using parasite LDH activity as an index of growth. Test compounds present at 2uM.
Test [2] relates to Plasmodium falciparum. The test can be described thus: GSK_TCMDC: Inhibition of Plasmodium falciparum Dd2 in whole red blood cells, using parasite LDH activity as an index of growth. Test compounds present at 2uM.
For the next test, the system named is HepG2. The test can be described thus: GSK_TCMDC: Percent inhibition of human HepG2 cell line. Test compounds present at 10uM.

The values below come from ChEMBL document CHEMBL1157539, “Thousands of chemical starting points for antimalarial lead identification” (Nature, 2010).

By Inhibition is commonly meant the relative decrease from the control value, in per cent. A higher Inhibition goes with a strong effect.

With `O=S1(=O)NC2(CCN(CCc3ccc(Cl)cc3)CC2)Nc2cc(F)cc(F)c21`, the Inhibition came out at 86% with Plasmodium falciparum [1], 5% in the test on Plasmodium falciparum [2] and 7% in the test with HepG2.
With `CCCCCC(C)(C)NC[C@@H](O)[C@H](Cc1ccccc1)NC(=O)c1cc(NCC)cc(N2CCCC2=O)c1.O=CO`, the Inhibition is 99% in the test with Plasmodium falciparum [1], 97% with Plasmodium falciparum [2] and 9% in the test on HepG2.
Consider `O=C(CCNc1ccnc(NCCc2ccc(F)cc2)n1)Nc1ccccc1.O=C(O)C(F)(F)F`, for which the Inhibition in the test with Plasmodium falciparum [1] amounted to 95%; with Plasmodium falciparum [2], 10%; with HepG2, 9%.
On to `CC(C)C[C@H](NC(=O)c1cccc(F)c1)C(=O)N[C@H](/C=N/NC(=O)c1ccccc1)CCc1ccccc1`, for which the Inhibition is on record as 93% in the test with Plasmodium falciparum [1], 71% with Plasmodium falciparum [2] and 0% in the test on HepG2.
As to `Cc1ccc(-c2nc3cc(C(=O)NC4CCN(Cc5ccccc5)CC4)ccc3[nH]2)cc1`, the values for the Inhibition in the test with Plasmodium falciparum [1], with Plasmodium falciparum [2] and with HepG2 were 100%, 53% and 20%, respectively.
Taken in the same sequence, the figures for `N=C1NC(=N)N(OCCCCCCON2C(=N)NC(=N)NC2C=Cc2ccccc2)C(C=Cc2ccccc2)N1` (configuration not stated) were 97%, 94% and 17%.
Turning to `O=[N+]([O-])c1cccc(/C=N/Nc2ccnc3ccc(C(F)(F)F)cc23)c1`, the Inhibition in the test on Plasmodium falciparum [1] turned out to be 96%; in the test on Plasmodium falciparum [2] it was 35%; with HepG2, 0%.
The matching figures for `O=C(NC1CCN(Cc2ccccc2)CC1)c1ccc(CNC2CCN(Cc3ccccc3)CC2)cc1.O=C(O)C(F)(F)F`: 99%, 58% and 14%.
Consider `CCn1c(-c2nonc2N)nc2c(-c3cccc(NC(=O)NC45CC6CC(CC(C6)C4)C5)c3)ncc(OCCCN)c21.O=C(O)C(F)(F)F`, for which the results for the Inhibition in the test on Plasmodium falciparum [1], in the test with Plasmodium falciparum [2] and with HepG2 were 94%, 63% and 100%, respectively.
For the compound `C=CC[C@H](C[C@H](O)[C@H](Cc1ccccc1)NC(=O)c1ccc(-n2cccn2)cc1)C(=O)NC1CCCCC1`, the Inhibition turned out to be 96% in the test on Plasmodium falciparum [1], 0% in the test with Plasmodium falciparum [2] and 1% with HepG2.
In the case of `O=C(NCC1Cc2cc(Oc3ccccc3)ccc2O1)c1ccc([N+](=O)[O-])o1` (configuration not stated), the figures for the Inhibition in the test on Plasmodium falciparum [1], with Plasmodium falciparum [2] and in the test on HepG2 were 88%, 81% and 83%, respectively.
Take `O=C(/C=C/c1ccc(Cl)c(Cl)c1)NCC1CCN(Cc2ccc(O)cc2)CC1.O=C(O)C(F)(F)F`: the Inhibition in the test with Plasmodium falciparum [1] was 98%; with Plasmodium falciparum [2], 0%; in the test with HepG2, 4%.
Taken in the same sequence, the figures for `Cc1cc(=O)c(-c2ccc(OCCSc3ccc(C(F)(F)F)cn3)cc2)c(C)[nH]1` were 97%, 96% and 2%.
With `O=c1cc(NCCCNCc2cccc(SC(F)(F)F)c2)[nH]c2ccccc12`, the Inhibition came out at 100% in the test on Plasmodium falciparum [1], 94% in the test on Plasmodium falciparum [2] and 0% in the test on HepG2.
As to `COc1ccc(-c2cc(Nc3nc(-c4cccc(Cl)c4)nc4ccccc34)ccn2)cc1`, the Inhibition with Plasmodium falciparum [1] was 100%; with Plasmodium falciparum [2], 17%; with HepG2, 3%.
For `CC(C)C[C@@H](/C=N/N1CC(=O)NC1=O)NC(=O)[C@H](CC(C)C)NC(=O)c1ccc(OCCN2CCOCC2)cc1`, the Inhibition was determined as 94% in the test on Plasmodium falciparum [1], 79% in the test on Plasmodium falciparum [2] and 11% in the test with HepG2.
`CCCC(C)NC(=O)/C=C/c1ccccc1-c1cccc(OC)c1` (configuration not stated): the Inhibition in the test on Plasmodium falciparum [1] is 87%; with Plasmodium falciparum [2], 59%; in the test with HepG2, 0%.
As to `O=C(Cn1c(=O)oc2ccccc21)N1CCC(n2c(=O)n(CCCN3CCOCC3)c3ccccc32)CC1`, the Inhibition in the test with Plasmodium falciparum [1] is listed as 99%; in the test with Plasmodium falciparum [2], 100%; with HepG2, 11%.
Consider `Cc1nc2nc(N)nc(N)c2c(C)c1Cc1cccc(F)c1.Cl`, for which the Inhibition in the test on Plasmodium falciparum [1] was determined as 96%; in the test with Plasmodium falciparum [2], 1%; in the test on HepG2, 65%.
The matching figures for `Cc1ccc(OCC2CCN(c3ncc(C(=O)NC4CC4)cc3Cl)CC2)cc1`: 88%, 72% and 2%.
Taken in the same sequence, the figures for `O=C(Nc1ccc(-c2nc3ccccc3[nH]2)cc1)c1cncc(Br)c1` were 95%, 49% and 35%.
For `Cc1cc(N[C@@H](Cc2ccccc2)C(=O)NCc2cccs2)nc(NCCOc2ccccc2)n1.O=C(O)C(F)(F)F`, the results for the Inhibition in the test with Plasmodium falciparum [1], in the test on Plasmodium falciparum [2] and in the test on HepG2 were 93%, 31% and 2%, respectively.
Regarding `O=C(O)C(F)(F)F.O=S(=O)(NCCN1CCCC1)c1cccc(-c2cccc(CNCc3ccsc3)c2)c1`, the Inhibition in the test with Plasmodium falciparum [1] was found to be 100%; with Plasmodium falciparum [2], 55%; with HepG2 it was 69%.
As for `O=C(Nc1cccc(-c2ccc(-c3nc4cc(F)ccc4[nH]3)cc2)c1)c1cccnc1`, the Inhibition in the test with Plasmodium falciparum [1] was 100%; in the test on Plasmodium falciparum [2], 92%; with HepG2 it was 27%.
On to `CCS[C@@H]1O[C@H](COC(=O)c2ccccc2)[C@H](OC(=O)c2ccccc2)[C@H](OC(=O)c2ccccc2)[C@H]1OC(=O)c1ccccc1`, for which the results for the Inhibition in the test with Plasmodium falciparum [1], in the test on Plasmodium falciparum [2] and in the test on HepG2 were 98%, 52% and 4%, respectively.
As to `CC(C)C[C@H](NC(=O)c1cc2ccccc2s1)C(=O)N[C@H]1CCN(Cc2ccc(OCCCN(C)C)c(Cl)c2)C1.O=C(O)C(F)(F)F`, the results for the Inhibition with Plasmodium falciparum [1], with Plasmodium falciparum [2] and in the test on HepG2 were 100%, 89% and 83%, respectively.
The matching figures for `O=C(N/N=C/c1nc2ccccc2[nH]1)c1cccc([N+](=O)[O-])c1`: 99%, 82% and 0%.
For `CS(=O)(=O)Nc1ccc2[nH]cc(C3CCN(CCCCCNC(=O)/C=C/c4ccc(Cl)c(Cl)c4)CC3)c2c1`, the Inhibition was determined as 100% in the test with Plasmodium falciparum [1], 0% in the test with Plasmodium falciparum [2] and 1% with HepG2.
As for `CN(C)CCn1c(N)c(-c2nc3ccccc3s2)c2nc(C#N)c(C#N)nc21`, the Inhibition in the test with Plasmodium falciparum [1] amounted to 94%; with Plasmodium falciparum [2], 40%; with HepG2, 4%.
